Data on 18 compounds can be found in PubChem BioAssay (EPA / NIEHS).

Experiment [1] has as its target Retinoic acid receptor RXR-alpha (Homo sapiens) (UniProt P19793). In words: OT_NURR1_NURR1RXRa_0480: Odyssey Thera (OT) 8-hour HEK293T Protein Complementation Assay for Nurr1/retinoid X receptor (RXR) (AID 2283385). The method in brief: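 Gain in fluorescent complementation signal over DMSO, measured 8 hours after chemical dosing of human kidney HEK293T cells, indicated enhanced Nurr1–RXRα association.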

Experiment [2] shares this target. In words: OT_NURR1_NURR1RXRa_1440: Odyssey Thera (OT) 24-hour HEK293T Protein Complementation Assay for Nurr1/retinoid X receptor (RXR) (AID 2283386). Summed up:
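Cell-based binding reporter: HEK293T cells, 24 h exposure, fluorescence-detected fragment complementation, DMSO as baseline.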

The nature of experiment [3]: CEETOX_H295R_11DCORT: CeeTox H295R High-throughput Steroidogenesis Assay for 11-Deoxycortisol (11DCORT) (AID 2283432; active = hit-call score of the fitted dose curve at least 0.9, where 1 is the maximum; inactive = score below 0.9;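 note: 11-deoxycortisol secreted into the medium measured by LC-MS/MS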). Particulars: actives raise or lower the signal. Summed up:
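H295R cells; 10 uM forskolin prestim 48 h; compound in 0.1% DMSO 48 h; media extracted with MTBE; 11-deoxycortisol by LC-MS/MS, 7-point standard curve; gain/loss vs DMSO baseline; viability by MTT in same wells.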

Experiment [4] can be described thus: CEETOX_H295R_OHPREG: CeeTox H295R High-throughput Steroidogenesis Assay for OH-Pregnenolone (OHPREG) (AID 2283434; active = hit-call score of the fitted dose curve at least 0.9, where 1 is the maximum; inactive = score below 0.9). To be noted: actives raise or lower the signal. The method in brief: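 Secreted 17alpha-hydroxypregnenolone measured by HPLC-MS/MS after liquid-liquid extraction. Human adrenal H295R cells received 48 h forskolin (10 uM) stimulation before 48 h chemical exposure at 0.1% final DMSO; MTT viability in same wells; bidirectional fit against DMSO.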

Experiment [5] can be described thus: CEETOX_H295R_OHPROG: CeeTox H295R High-throughput Steroidogenesis Assay for OH-Progesterone (OHPROG) (AID 2283435; active = hit-call score of the fitted dose curve at least 0.9, where 1 is the maximum; inactive = score below 0.9;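 note: 17alpha-hydroxyprogesterone secreted into medium measured by HPLC-MS/MS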). To be noted: actives raise or lower the signal. Summed up: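 Human adrenocortical H295R cells, passage 10 or lower, were treated with chemical for 48 h after forskolin priming, and hormone output in the medium was quantified by LC-MS/MS.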
Experiment [6] can be described thus: CEETOX_H295R_CORTISOL: CeeTox H295R High-throughput Steroidogenesis Assay for Cortisol (AID 2283438; active = hit-call score of the fitted dose curve at least 0.9, where 1 is the maximum; inactive = score below 0.9;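 note: cortisol secreted into medium quantified by LC-MS/MS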). Particulars: actives raise or lower the signal. Summed up: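 Steroidogenesis in H295R, per modified OECD 456: 48 h forskolin (10 uM), then 48 h exposure, 0.1% DMSO. Cortisol by extraction and tandem MS; viability by MTT (570/650 nm); cytotoxic chemicals diluted and re-tested.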

Experiment [7] is described as follows: CEETOX_H295R_DOC: CeeTox H295R High-throughput Steroidogenesis Assay for DOC (AID 2283439; active = hit-call score of the fitted dose curve at least 0.9, where 1 is the maximum; inactive = score below 0.9). To be noted: actives raise or lower the signal. Summed up: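 H295R, fsk 10 uM ×48 h pre, cmpd ×48 h (0.1% DMSO). Media → MTBE extr. → LC-MS/MS, DOC. Bidirectional fit vs DMSO; MTT viability same wells, re-test diluted if <70%.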
Experiment [8] is described as follows: CEETOX_H295R_PROG: CeeTox H295R High-throughput Steroidogenesis Assay for Progesterone (PROG) (AID 2283442; active = hit-call score of the fitted dose curve at least 0.9, where 1 is the maximum; inactive = score below 0.9;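 for AC50: human H295R adrenal cells primed with 10 µM forskolin before dosing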). Particulars: actives raise or lower the signal. The method in brief:
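H295R adrenal cells prestimulated 48 h with 10 uM forskolin, then exposed 48 h to test chemical in 0.1% DMSO. Progesterone in medium quantified by HPLC-MS/MS after MTBE extraction; viability checked by MTT in same wells.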

Read-out in experiment [9]: Tumor necrosis factor receptor superfamily member 6 (Homo sapiens) (UniProt P25445)
Put plainly: LTEA_HepaRG_FAS: Life Technologies and Expression Analysis (LTEA) Assay for Fas cell surface death receptor (FAS) using HepaRG (AID 2283447; active = hit-call score of the fitted dose curve at least 0.9, where 1 is the maximum; inactive = score below 0.9). Particulars: mRNA level, 48 h; actives raise or lower the signal. Summed up:
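FAS transcript level was measured by TaqMan qRT-PCR against three housekeeping genes after 48 h chemical exposure. Cells were HepaRG, 0.5% DMSO vehicle, with a top concentration of 100 uM and half-log dilutions over eight points, in duplicate.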

Read-out in experiment [10]: Fatty acid synthase (Homo sapiens) (UniProt P49327)
In words: LTEA_HepaRG_FASN: Life Technologies and Expression Analysis (LTEA) Assay for Fatty Acid Synthase (FASN) using HepaRG (AID 2283448; active = hit-call score of the fitted dose curve at least 0.9, where 1 is the maximum; inactive = score below 0.9;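 for AC50: differentiated human HepaRG liver cells in serum-free induction medium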). To be noted: mRNA level, 48 h; actives raise or lower the signal. The method in brief: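 In human HepaRG cultures, 48 h chemical exposure (up to 100 uM, 0.5% DMSO) preceded TaqMan qRT-PCR of FASN.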

Read-out in experiment [11]: Cyclin D2 (CCND2), CCND2 (gene 894)
In words: LTEA_HepaRG_CCND2: Life Technologies and Expression Analysis (LTEA) Assay for Cyclin D2 (CCND2) using HepaRG (AID 2283449; active = hit-call score of the fitted dose curve at least 0.9, where 1 is the maximum; inactive = score below 0.9). To be noted: mRNA level, 48 h; actives raise or lower the signal. Summed up: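 CCND2 transcript levels, quantified by qRT-PCR and normalised to three housekeeping genes, were fitted bidirectionally against 0.5% DMSO. HepaRG cultures were dosed 48 h in duplicate with an 8-point half-log series up to 100 uM.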

Experiment [12] has as its target Peroxisome proliferator-activated receptor gamma (Homo sapiens) (UniProt P37231). Put plainly: OT_PPARg_PPARgSRC1_0480: Odyssey Thera (OT) 8-hour Protein-Complementation Assay for Peroxisome Proliferator-activated Receptor Gamma / SRC-1 Co-activator (AID 2283387). The method in brief: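 Read-out: 488 nm N/C fluorescence ratio from complemented Venus YFP fragments, ≥350 cells per image, gain-of-signal fitted against DMSO baseline. Fusions of PPARg/SRC-1 with IFP1/IFP2 expressed transiently in HEK293T; compounds applied 8 h.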

Experiment [13] shares this target. In words: OT_PPARg_PPARgSRC1_1440: Odyssey Thera (OT) 24-hour Protein-Complementation Assay for Peroxisome Proliferator-activated Receptor Gamma/ SRC-1 Co-activator (AID 2283388). Summed up: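 HEK293T transiently transfected with PPARg/SRC-1 split-Venus YFP fusions 48 h before dosing, then treated 24 h at 37C. Fixed cells imaged; nuclear/cytoplasmic 488 nm fluorescence ratio, gain of signal versus DMSO.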

Where “and” joins values, the source holds several entries; their conditions need not be identical. Equal values may be shown once. Results filed as inconclusive are left out. Calls of active or inactive are those of the source. Rule for the calls, unless noted: active = hit-call score of the fitted dose curve at least 0.9, where 1 is the maximum; inconclusive = response in the unintended direction; inactive = score below 0.9.

Chain of Peroxisome proliferator-activated receptor gamma (Homo sapiens) (P37231 whole entry, looked up, the tested form may be a part): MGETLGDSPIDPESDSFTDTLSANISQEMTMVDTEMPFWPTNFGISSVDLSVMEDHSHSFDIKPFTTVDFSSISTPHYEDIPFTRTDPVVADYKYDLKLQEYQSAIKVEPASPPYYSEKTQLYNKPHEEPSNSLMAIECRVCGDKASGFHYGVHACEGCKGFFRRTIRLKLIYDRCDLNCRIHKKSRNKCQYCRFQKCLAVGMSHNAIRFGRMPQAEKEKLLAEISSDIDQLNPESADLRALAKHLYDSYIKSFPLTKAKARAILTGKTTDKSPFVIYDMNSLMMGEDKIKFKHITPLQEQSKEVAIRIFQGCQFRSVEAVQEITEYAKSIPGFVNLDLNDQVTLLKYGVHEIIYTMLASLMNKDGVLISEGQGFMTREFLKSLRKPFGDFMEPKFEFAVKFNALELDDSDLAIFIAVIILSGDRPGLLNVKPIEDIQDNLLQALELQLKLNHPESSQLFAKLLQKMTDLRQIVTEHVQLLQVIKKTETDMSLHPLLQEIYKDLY
Chain of Fatty acid synthase (Homo sapiens) (P49327 whole entry, looked up): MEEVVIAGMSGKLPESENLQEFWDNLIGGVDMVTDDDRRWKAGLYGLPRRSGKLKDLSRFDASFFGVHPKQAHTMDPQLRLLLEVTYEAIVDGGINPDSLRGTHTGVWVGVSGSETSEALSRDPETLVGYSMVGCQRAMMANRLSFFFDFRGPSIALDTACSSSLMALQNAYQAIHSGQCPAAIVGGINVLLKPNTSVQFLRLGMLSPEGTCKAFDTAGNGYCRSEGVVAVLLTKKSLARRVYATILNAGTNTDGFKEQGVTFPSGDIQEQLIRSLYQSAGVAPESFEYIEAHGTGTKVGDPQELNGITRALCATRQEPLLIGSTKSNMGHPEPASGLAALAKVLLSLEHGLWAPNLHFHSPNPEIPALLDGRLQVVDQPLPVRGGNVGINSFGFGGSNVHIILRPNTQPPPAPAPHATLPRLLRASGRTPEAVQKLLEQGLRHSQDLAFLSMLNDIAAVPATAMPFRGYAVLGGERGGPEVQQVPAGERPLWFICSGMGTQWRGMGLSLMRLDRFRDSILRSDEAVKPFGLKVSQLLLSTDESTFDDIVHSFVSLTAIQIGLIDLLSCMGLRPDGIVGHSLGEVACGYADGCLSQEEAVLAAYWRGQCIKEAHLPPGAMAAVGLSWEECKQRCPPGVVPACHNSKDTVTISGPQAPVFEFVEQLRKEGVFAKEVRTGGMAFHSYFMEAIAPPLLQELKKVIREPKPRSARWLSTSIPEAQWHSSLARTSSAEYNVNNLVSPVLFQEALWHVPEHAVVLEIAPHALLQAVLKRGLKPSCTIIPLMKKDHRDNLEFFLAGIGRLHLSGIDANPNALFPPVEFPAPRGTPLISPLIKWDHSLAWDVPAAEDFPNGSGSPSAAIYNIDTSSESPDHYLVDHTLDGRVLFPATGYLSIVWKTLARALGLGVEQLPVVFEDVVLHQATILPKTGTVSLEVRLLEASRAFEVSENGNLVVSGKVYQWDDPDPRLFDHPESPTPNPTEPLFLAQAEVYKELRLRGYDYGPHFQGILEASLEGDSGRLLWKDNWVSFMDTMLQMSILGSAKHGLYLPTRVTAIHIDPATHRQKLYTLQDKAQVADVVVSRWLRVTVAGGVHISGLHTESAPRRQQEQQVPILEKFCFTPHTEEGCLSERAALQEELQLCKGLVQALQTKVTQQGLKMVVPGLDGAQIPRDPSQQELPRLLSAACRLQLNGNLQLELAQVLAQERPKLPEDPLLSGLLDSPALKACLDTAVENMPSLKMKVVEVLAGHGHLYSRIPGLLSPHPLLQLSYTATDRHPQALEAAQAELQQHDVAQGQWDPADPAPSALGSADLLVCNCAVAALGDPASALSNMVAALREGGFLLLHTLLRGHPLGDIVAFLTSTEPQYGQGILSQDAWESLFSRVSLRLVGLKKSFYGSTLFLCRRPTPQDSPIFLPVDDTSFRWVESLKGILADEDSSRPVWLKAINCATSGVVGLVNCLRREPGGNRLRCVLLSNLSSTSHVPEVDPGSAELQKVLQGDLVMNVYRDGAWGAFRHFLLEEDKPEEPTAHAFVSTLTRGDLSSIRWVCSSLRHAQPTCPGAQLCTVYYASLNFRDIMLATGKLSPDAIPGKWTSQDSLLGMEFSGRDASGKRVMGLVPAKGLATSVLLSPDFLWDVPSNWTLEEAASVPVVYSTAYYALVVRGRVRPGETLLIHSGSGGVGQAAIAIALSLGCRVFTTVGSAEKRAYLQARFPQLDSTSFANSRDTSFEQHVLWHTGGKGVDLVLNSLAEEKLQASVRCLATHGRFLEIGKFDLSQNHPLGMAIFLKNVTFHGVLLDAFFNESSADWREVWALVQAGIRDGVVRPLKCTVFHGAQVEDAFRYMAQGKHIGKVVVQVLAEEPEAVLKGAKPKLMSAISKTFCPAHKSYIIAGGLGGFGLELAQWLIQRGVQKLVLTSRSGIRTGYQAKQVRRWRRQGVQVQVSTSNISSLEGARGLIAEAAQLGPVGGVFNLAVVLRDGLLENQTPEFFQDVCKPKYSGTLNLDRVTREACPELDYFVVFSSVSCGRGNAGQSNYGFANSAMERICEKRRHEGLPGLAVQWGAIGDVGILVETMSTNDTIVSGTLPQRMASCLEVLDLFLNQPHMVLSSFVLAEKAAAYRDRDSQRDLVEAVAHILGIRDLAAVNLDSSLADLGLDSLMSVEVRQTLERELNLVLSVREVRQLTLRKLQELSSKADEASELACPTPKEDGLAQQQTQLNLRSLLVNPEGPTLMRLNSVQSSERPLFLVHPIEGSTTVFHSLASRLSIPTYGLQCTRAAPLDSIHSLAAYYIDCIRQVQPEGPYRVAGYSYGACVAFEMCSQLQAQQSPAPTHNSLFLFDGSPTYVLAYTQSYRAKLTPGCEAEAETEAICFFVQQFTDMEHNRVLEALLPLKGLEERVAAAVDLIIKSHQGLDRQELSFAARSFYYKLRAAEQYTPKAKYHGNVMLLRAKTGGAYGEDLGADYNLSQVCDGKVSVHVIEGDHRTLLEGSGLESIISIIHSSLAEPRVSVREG
Chain of Retinoic acid receptor RXR-alpha (Homo sapiens) (P19793 whole entry, looked up): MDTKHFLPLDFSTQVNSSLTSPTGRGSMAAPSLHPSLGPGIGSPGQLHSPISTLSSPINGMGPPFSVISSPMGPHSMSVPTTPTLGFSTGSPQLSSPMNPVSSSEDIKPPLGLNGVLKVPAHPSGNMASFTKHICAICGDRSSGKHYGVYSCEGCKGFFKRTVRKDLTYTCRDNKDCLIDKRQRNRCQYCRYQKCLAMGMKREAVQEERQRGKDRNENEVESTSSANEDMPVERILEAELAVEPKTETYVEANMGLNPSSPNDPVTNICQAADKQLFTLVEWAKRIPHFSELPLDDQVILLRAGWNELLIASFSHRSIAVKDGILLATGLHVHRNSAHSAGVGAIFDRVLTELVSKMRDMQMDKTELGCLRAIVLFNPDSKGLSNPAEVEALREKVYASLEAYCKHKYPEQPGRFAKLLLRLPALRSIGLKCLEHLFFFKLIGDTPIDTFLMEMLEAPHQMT

Regarding `CC(=O)[C@@]1(O)CC[C@H]2[C@@H]3CCC4=CC(=O)CC[C@]4(C)[C@H]3CC[C@@]21C`, the compound was classed as inactive in experiment [1], in experiment [2], in [9] and in [11]. Besides, the AC50 is 8.94 µM (active) in experiment [3]; 14.2 µM (active) in experiment [4]; 41.2 µM (active) in experiment [5]; 1.12 µM (active) in experiment [6]; 14.9 µM (active) in experiment [7]; 42.6 µM (active) in experiment [8]. Besides, in experiment [10], the AC50 was 50 µM (active).
With `COC(=O)[C@H]1[C@H]2C[C@@H]3c4[nH]c5cc(OC)ccc5c4CCN3C[C@H]2C[C@@H](OC(=O)c2cc(OC)c(OC)c(OC)c2)[C@@H]1OC`, the AC50 in experiment [1] is 16.6 µM (active) and 22.4 µM (active); in experiment [2] it was 16.5 µM (active) and 25.1 µM (active); in [12] it was 11.4 µM (active) and 58 µM (active); in experiment [13], 12.5 µM (active) and 34.3 µM (active); in experiment [10], 28.1 µM (active); in [11], 14.9 µM (active). The call in experiment [9] was inactive.
As to `CC(=O)OCC(COC(C)=O)OC(C)=O`, the outcome in [2], in experiment [12], in [13], in experiment [9], in [10] and in experiment [11] was inactive.
`C#CC(O)C(CC)CCCC` (stereo unspecified): the AC50 in [1] is 28.8 µM (active); in experiment [2] it was 76.3 µM (active). In addition, the compound was classed as inactive in experiment [12], in [13], in experiment [9], in experiment [10] and in experiment [11].
On to `OCC(O)CO`, for which the outcome in experiment [9], in experiment [10] and in experiment [11] was inactive.
Regarding `CCc1cc(C2=C(C(=O)O)N(c3ccccc3C(F)(F)F)S(=O)(=O)c3ccccc32)cc2c1OCO2`, the compound was called inactive in experiment [2], in experiment [10] and in experiment [11]. Moreover, the AC50 in [9] was 50 µM (active).
On to `CC(=O)O`, for which the compound was called inactive in experiment [9], in [10] and in [11].
Regarding `CC(N)=O`, the result in [2], in experiment [12], in experiment [13], in experiment [9] and in [10] was inactive.
As for `O=NO`, the result in experiment [2], in experiment [12], in experiment [13], in experiment [9] and in [10] was inactive.
With `C/C=C/c1ccc(OC)cc1`, the call in experiment [1], in experiment [12], in experiment [13], in experiment [9] and in experiment [10] was inactive.
`CC(=O)O[C@]1(C(C)=O)CC[C@H]2[C@@H]3C=C(Cl)C4=CC(=O)[C@@H]5C[C@@H]5[C@]4(C)[C@H]3CC[C@@]21C`: the AC50 is 28 µM (active) in experiment [1]; 82.6 µM (active) in experiment [2]; 2.37 µM (active) in [4]; 3.63 µM (active) in experiment [5]; 50 µM (active) in experiment [10]; 0.0078 µM (active) in [11]. Moreover, the compound was called inactive in [12], in [13], in experiment [8] and in experiment [9].
As for `O=C1O[C@H]([C@H](O)CO)C(O)=C1O`, the compound was called inactive in experiment [1], in experiment [2], in [12], in [13], in experiment [9] and in experiment [10]. For the same compound, the result in experiment [11] was inactive.
Turning to `CCCCOC(=O)CCCCC(=O)OCCCC`, the result in experiment [2], in experiment [12], in [13], in [9], in [10] and in experiment [11] was inactive.
On to `CN(C)CCCN1c2ccccc2Sc2ccc(Cl)cc21`, for which the result in experiment [12], in experiment [13], in [9] and in experiment [11] was inactive. In addition, the AC50 in experiment [10] is 12.5 µM (active).
As to `CC(C)(C)c1ccccc1`, the call in [1], in [2], in experiment [9], in experiment [10] and in experiment [11] was inactive.
Take `CC(=O)CC(c1ccccc1)c1c(O)c2ccccc2oc1=O` (stereo unspecified): the compound was classed as inactive in [1], in experiment [2], in [9] and in experiment [11]. Besides, the AC50 in experiment [10] is 13.4 µM (active).
In the case of `C/C=C/C=C/C(=O)O`, the result in [2], in experiment [12], in [13], in experiment [10] and in [11] was inactive.
For the compound `CC(C)NCC(O)c1ccc(O)c(O)c1` (stereo unspecified), the AC50 in experiment [1] is 0.03 µM (active); in experiment [2], 35.5 nM (active) and 30 nM (active); in experiment [10], 0.219 µM (active). In addition, the compound was called inactive in [12], in [13], in experiment [9] and in experiment [11].

By AC50 is commonly meant the midpoint of the concentration-response curve, whichever way the signal moves.
